# In PubChem BioAssay (NCATS):
# Results filed as inconclusive are left out. Unmarked numbers belong to inactive results. Activity calls are given as the source filed them. Calls come from the whole dose curve.
# Test: Primary qHTS for Vero E6 cytotoxicity: counterscreen for inhibitors of SARS-S pseudo-typed particle cell entry (AID 1479150)
# Conditions: cell viability; series mostly up to 57.1 µM; activity change, negative = cytotoxicity: at the top concentration
# % is set by controls: 0 for no effect and ±100 for the full control effect.
Structure (SMILES),"activity change, negative = cytotoxicity",outcome
Nc1ccc(S(N)(=O)=O)cc1,4.51%,–
Cc1cc(C)c(NC(=O)CN(CC(=O)O)CC(=O)O)c(C)c1Br,–,inactive
COc1cc2c3cc1Oc1cc(ccc1O)C[C@@H]1c4c(cc(OC)c(O)c4Oc4ccc(cc4)C[C@@H]3N(C)CC2)CC[N+]1(C)C,–,inactive
CN1[C@@H]2CC(OC(=O)[C@H](CO)c3ccccc3)C[C@H]1[C@@H]1O[C@@H]12 (stereo partly drawn),–,inactive
CC(C)(C)NCC(O)COc1ccccc1OCC1CCCO1 (stereo not drawn),–,inactive
CC(=O)CC(c1ccc([N+](=O)[O-])cc1)c1c(O)c2ccccc2oc1=O (stereo not drawn),–,inactive
CCC(Cc1c(I)cc(I)c(N)c1I)C(=O)O (stereo not drawn),-3.56%,–
CCCCCCCCCCCCCCCCCC(=O)O,2.33%,–
CCc1cc(C(N)=S)ccn1,–,inactive
CC1CCc2c(N3CCC(O)CC3)c(F)cc3c(=O)c(C(=O)O)cn1c23 (stereo not drawn),–,inactive
O=C(CO)[C@@H](O)[C@H](O)[C@@H](O)CO,3.61%,–
CC(=O)OCC1=C(C(=O)O)N2C(=O)[C@@H](NC(=O)Cc3cccs3)[C@H]2SC1,–,inactive
COc1ccc(O)cc1,4.06%,–
CC(=O)NC[C@H]1CN(c2ccc(N3CCOCC3)c(F)c2)C(=O)O1,–,inactive
CC1CC(OC(=O)c2ccccc2O)CC(C)(C)C1 (stereo not drawn),-8.22%,–
CC(=O)NCc1c(I)c(NC(C)=O)c(I)c(C(=O)O)c1I,3.59%,–
CN1C(CSCC(F)(F)F)Nc2cc(Cl)c(S(N)(=O)=O)cc2S1(=O)=O (stereo not drawn),–,inactive
O=C(Oc1ccccc1C(=O)O)c1ccccc1O,–,inactive
OC[C@H]1O[C@@H](n2cnc3c2NC=NC[C@H]3O)C[C@@H]1O,-12.2%,–

Structure (SMILES),"activity change, negative = cytotoxicity",outcome
CC(=O)c1ccc(S(=O)(=O)NC(=O)NC2CCCCC2)cc1,–,inactive
COCCCOc1ccnc(CS(=O)c2nc3ccccc3[nH]2)c1C (stereo not drawn),1.12%,–
O=C(c1ccccc1)c1ccccc1,–,inactive
Cc1ccc(C(=O)C(=O)O)cc1C,–,inactive
CC[N+](CC)(CCNC(=O)C(=O)NCC[N+](CC)(CC)Cc1ccccc1Cl)Cc1ccccc1Cl,–,inactive
CC[C@H](C)[C@H](N)C(=O)O,1.98%,–
COC(=O)C(c1ccccc1)C1CCCCN1 (stereo not drawn),3.13%,–
O=C(COCCOCCOCC(=O)Nc1c(I)cc(I)c(C(=O)O)c1I)Nc1c(I)cc(I)c(C(=O)O)c1I,-1.43%,–
CC(=O)OCC(=O)[C@@]1(O)CC[C@H]2[C@@H]3CCC4=CC(=O)CC[C@]4(C)[C@H]3C(=O)C[C@@]21C,3.35%,–
Nc1ccn([C@@H]2CS[C@H](CO)O2)c(=O)n1,0.506% [at 114 µM],–
CC(C)(C)C(=O)Oc1ccc(S(=O)(=O)Nc2ccccc2C(=O)NCC(=O)O)cc1,-1.74%,–
NCCNCCNCCN,–,inactive
NS(=O)(=O)c1cc(C(=O)O)cc(N2CCCC2)c1Oc1ccccc1,-9.5%,–
Nc1nc(=O)n([C@@H]2CS[C@H](CO)O2)cc1F,–,inactive
C[C@]12C=CC(=O)C=C1CC[C@@H]1[C@@H]2C(=O)C[C@@]2(C)[C@H]1CC[C@]2(O)C(=O)CO,–,inactive
CC(C)=CCC/C(C)=C/CO,–,inactive
CC(=O)Nc1ccc(OC(=O)c2ccccc2OC(C)=O)cc1,–,inactive
C[C@@H]1C[C@H]2[C@@H]3C[C@H](F)C4=CC(=O)C=C[C@]4(C)[C@@]3(F)[C@@H](O)C[C@]2(C)[C@@]1(O)C(=O)CO,–,inactive
C[N+](C)(CCOc1ccccc1)Cc1cccs1,–,inactive
